By AC50 is commonly meant the concentration at which the activity in the assay is half-maximal.

Molecules are shown by their SMILES. Active and inactive are the calls of the source. The calls were made as follows: active = hit-call score of the fitted dose curve at least 0.9, where 1 is the maximum; inactive = score below 0.9.

Assay [1] addresses Bile acid receptor (Homo sapiens) (UniProt Q96RI1). Briefly: ATG_IR1_CIS: Attagene CIS-FACTORIAL HepG2 Assay for human Nuclear Receptor Subfamily 1 Group H Member 4 (NR1H4), IR1 submotif (AID 2282946). Conditions: IR1 reporter transcription, actives raise or lower the signal. Put shortly: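 HepG2 cells transiently transfected with multiplexed cis-element reporter units read endogenous transcription factor activity. After 24 h compound exposure, reporter mRNA was quantified by RT-PCR, fluorescent labelling, HpaI digestion and capillary electrophoresis; bidirectional fitting versus DMSO baseline.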

A short description of assay [2]: ATG_GRE_CIS: Attagene CIS-FACTORIAL HepG2 Assay for human Glucocorticoid Response Elements (GRE) (AID 2282947). Conditions: HepG2 GRE cis-reporter, Attagene multiplex mRNA; actives raise or lower the signal. A digest of the protocol: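 Multiplexed cis-reporter mRNA induction, HepG2, 24 h post-dose. RT-PCR, FAM-labelled, HpaI-digested amplicons by CE. Bidirectional fit vs DMSO.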

Assay [3] can be described thus: ATG_ISRE_CIS: Attagene CIS-FACTORIAL HepG2 Assay for human Interferon Regulatory Factor 1 (IRF1) binding to an Interferon-Stimulated Response Element (ISRE) (AID 2282948). Conditions: HepG2 ISRE cis-reporter (Attagene), mRNA transcription readout; actives raise or lower the signal. Put shortly:
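Multiplexed mRNA reporter readout in human liver HepG2 cells: cis-element-driven reporters transfected, compound added for 24 h, transcripts amplified, fluorescently labelled and sized by capillary electrophoresis; curve fitting bidirectional against DMSO.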

The nature of assay [4]: ATG_M_32_CIS: Attagene CIS-FACTORIAL HepG2 Assay for M32 Transcription Factor (Internal Marker) (AID 2282949).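 Also: background control marker of the multiplexed CIS panel rather than a real target.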 Particulars: HepG2 Attagene cis-factorial M32 reporter, mRNA; actives raise or lower the signal. Put shortly: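 Transient MRTU transfection of HepG2; 24 h compound treatment; TriZol RNA, oligo(dT) RT, reporter PCR, 6-FAM primer extension, HpaI cut, CE. Gain/loss of signal vs DMSO.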

A short description of assay [5]: ATG_M_06_CIS: Attagene CIS-FACTORIAL HepG2 Assay for M06 Transcription Factor (Internal Marker) (AID 2282950). Conditions: HepG2 Attagene CIS-FACTORIAL M06 internal marker reporter; actives raise or lower the signal. A digest of the protocol: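 Terse: HepG2, transient MRTU transfection (FuGene 6), 24 h dosing; total RNA, oligo(dT) RT, PCR, FAM label, HpaI cut, capillary electrophoresis; bidirectional fit vs DMSO baseline; background-control endpoint.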

The target in assay [6] is Hypoxia-inducible factor 1-alpha (Homo sapiens) (UniProt Q16665). Briefly: ATG_HIF1a_CIS: Attagene CIS-FACTORIAL HepG2 Assay for human Hypoxia Inducible Factor 1 (HIF1A) (AID 2282951). Particulars: HepG2 Attagene cis-factorial HIF1a reporter transcription; actives raise or lower the signal. A digest of the protocol:
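Dosed 24 h, transfected HepG2 cells yielded total RNA whose reporter transcripts were RT-PCR-amplified and sized by capillary electrophoresis using fluorescent labelling; DMSO defined baseline, with gain and loss of signal both fitted.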

Assay [7] deals with Hepatocyte nuclear factor 6 (Homo sapiens) (UniProt Q9UBC0). Briefly: ATG_HNF6_CIS: Attagene CIS-FACTORIAL HepG2 Assay for human Hepatocyte Nuclear Factor 6 (HNF6) (AID 2282952). Particulars: HepG2 Attagene cis-factorial HNF6 reporter transcription; actives raise or lower the signal. Put shortly:
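Endogenous factor activity read in transiently transfected HepG2 via promoter-regulated reporter transcripts. RNA harvested 24 h post-dosing, reverse-transcribed, PCR-amplified, FAM-labelled, HpaI-digested and resolved by capillary electrophoresis; fitted in both directions against DMSO.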

In assay [8] the target is Heat shock factor protein 1 (Homo sapiens) (UniProt Q00613). Briefly: ATG_HSE_CIS: Attagene CIS-FACTORIAL HepG2 Assay for human Heat Shock Transcription Factor 1 (HSE) (AID 2282953). Particulars: HepG2 HSE cis-reporter, Attagene RNA transcription; actives raise or lower the signal. Put shortly:
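Read-out: fluorescence of reporter-specific RT-PCR fragments separated by capillary electrophoresis. HepG2 carrying transfected cis-element reporter units; 24 h dosing; activity fitted in both directions relative to DMSO baseline.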

Assay [9] in a line: ATG_MRE_CIS: Attagene CIS-FACTORIAL HepG2 Assay for human Metal Responsive Element (MRE) (AID 2282954). Particulars: HepG2 MRE cis-reporter transcription, Attagene multiplex; actives raise or lower the signal. Put shortly:
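Multiplexed cis-reporter assay in human HepG2 liver cells, 24 h incubation with test chemical. Reporter transcripts measured by RT-PCR and capillary electrophoresis; values from bidirectional curve fitting versus DMSO.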

A short description of assay [10]: ATG_PBREM_CIS: Attagene CIS-FACTORIAL HepG2 Assay for human Phenobarbital-responsive Enhancer Module (PBREM) (AID 2282955). Conditions: HepG2 PBREM cis-reporter, Attagene multiplexed transcription; actives raise or lower the signal. Put shortly: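 Transfected liver-derived HepG2 cells exposed 24 h; PBREM reporter transcript quantified via RT-PCR and capillary electrophoresis, with activity in either direction referenced to DMSO.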

For assay [11], the target named is Paired box protein Pax-6 (Homo sapiens) (UniProt P26367). Briefly: ATG_Pax6_CIS: Attagene CIS-FACTORIAL HepG2 Assay for human Paired Box 6 (PAX6) (AID 2282956). Conditions: HepG2 CIS-FACTORIAL PAX6 reporter transcription, RNA readout; actives raise or lower the signal. A digest of the protocol: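 Fluorescent RT-PCR products separated by capillary electrophoresis report PAX6-linked promoter mRNA in HepG2 cells 24 h post-dose. Curves fitted bidirectionally, DMSO as negative control.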

A short description of assay [12]: ATG_PXRE_CIS: Attagene CIS-FACTORIAL HepG2 Assay for human Pregnane X Receptor Element (PXRE) (AID 2282957). Particulars: HepG2 Attagene CIS-FACTORIAL PXRE reporter, mRNA; actives raise or lower the signal. A digest of the protocol:
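Reporter transcripts under endogenous PXR-responsive cis-regulation quantified from total RNA of transfected HepG2 cells 24 h post-dosing, via RT-PCR with fluorescent primer extension and capillary electrophoresis. Gain or loss of signal fitted against DMSO baseline.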

Assay [13] is described as follows: ATG_RORE_CIS: Attagene CIS-FACTORIAL HepG2 Assay for human RAR-related Orphan Receptor Element (RORE) (AID 2282959). Conditions: HepG2 Attagene cis-factorial RORE reporter, mRNA; actives raise or lower the signal. A digest of the protocol:
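Transiently transfected HepG2 reporter cells were treated 24 h. Reporter transcripts were detected by RT-PCR and capillary electrophoresis, with bidirectional fitting against DMSO.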

Assay [14] can be described thus: ATG_Sox_CIS: Attagene CIS-FACTORIAL HepG2 Assay for human SRY-box transcription factor (SOX) (AID 2282960). Conditions: HepG2 Attagene cis-factorial SOX reporter, mRNA; actives raise or lower the signal. A digest of the protocol:
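Gain- or loss-of-signal endpoint, fitted bidirectionally with DMSO as negative control. Based on reporter mRNA from transfected HepG2 cells harvested 24 h post-treatment and quantified via RT-PCR and capillary electrophoresis.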

The target in assay [15] is Transcription factor Sp1 (Homo sapiens) (UniProt P08047). Briefly: ATG_Sp1_CIS: Attagene CIS-FACTORIAL HepG2 Assay for human Specificity Protein 1 (Sp1) (AID 2282961). Particulars: HepG2 Sp1 cis-reporter transcription, actives raise or lower the signal. Put shortly: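 Endpoint reflects endogenous Sp1 transcriptional activity, not an exogenous fusion protein: HepG2 cells with transfected cis-regulated reporters, 24 h dosing, RT-PCR/capillary electrophoresis mRNA read-out, DMSO-normalised bidirectional fit.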

Assay [16] in a line: ATG_SREBP_CIS: Attagene CIS-FACTORIAL HepG2 Assay for human Sterol Regulatory Element Binding (SREBP) (AID 2282962). Particulars: HepG2 Attagene cis-factorial SREBP reporter, mRNA; actives raise or lower the signal. Put shortly:
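Endogenous factor activity is measured in HepG2 through multiplexed reporter units under cis-element control. Following a 24 h incubation, reporter transcripts are reverse-transcribed, PCR-amplified and sized by capillary electrophoresis; activity is fitted in both directions relative to DMSO.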

For assay [17], the target named is Signal transducer and activator of transcription 3 (Homo sapiens) (UniProt P40763). Briefly: ATG_STAT3_CIS: Attagene CIS-FACTORIAL HepG2 Assay for human Signal Transducer and Activator of Transcription 3 (STAT3) (AID 2282963). Particulars: HepG2, Attagene cis-factorial STAT3 reporter transcription; actives raise or lower the signal. A digest of the protocol:
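Cis-factorial format: endogenous transcription factors in HepG2 drive transfected reporter units. After 24 h treatment, reporter RNA was reverse-transcribed, amplified, FAM-labelled and HpaI-digested before CE analysis; activity scored in both directions against DMSO.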

Assay [18] in a line: ATG_TA_CIS: Attagene CIS-FACTORIAL HepG2 Assay for human TA Basal Promoter (AID 2282964). Conditions: HepG2 Attagene CIS-factorial TA basal promoter reporter; actives raise or lower the signal. Put shortly:
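Transfected HepG2, 24 h compound exposure; RNA → RT-PCR → FAM primer extension → HpaI cut → CE fluorescence. Gain/loss-of-signal fitted against DMSO negative control. Background-control readout.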

Assay [19] is described as follows: ATG_TCF_b_cat_CIS: Attagene CIS-FACTORIAL HepG2 Assay for human T-Cell-Factor with beta-catenin (TCF/b-cat) (AID 2282965). Particulars: HepG2 TCF/beta-catenin cis-reporter transcription, actives raise or lower the signal. A digest of the protocol: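 Endogenous transcription factor activity is captured through cis-promoter reporter constructs transiently introduced into human HepG2 liver cells. Induced reporter mRNA is measured after 24 h and fitted bidirectionally relative to DMSO.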

Sequence of Hypoxia-inducible factor 1-alpha (Homo sapiens) (Q16665 whole entry, looked up): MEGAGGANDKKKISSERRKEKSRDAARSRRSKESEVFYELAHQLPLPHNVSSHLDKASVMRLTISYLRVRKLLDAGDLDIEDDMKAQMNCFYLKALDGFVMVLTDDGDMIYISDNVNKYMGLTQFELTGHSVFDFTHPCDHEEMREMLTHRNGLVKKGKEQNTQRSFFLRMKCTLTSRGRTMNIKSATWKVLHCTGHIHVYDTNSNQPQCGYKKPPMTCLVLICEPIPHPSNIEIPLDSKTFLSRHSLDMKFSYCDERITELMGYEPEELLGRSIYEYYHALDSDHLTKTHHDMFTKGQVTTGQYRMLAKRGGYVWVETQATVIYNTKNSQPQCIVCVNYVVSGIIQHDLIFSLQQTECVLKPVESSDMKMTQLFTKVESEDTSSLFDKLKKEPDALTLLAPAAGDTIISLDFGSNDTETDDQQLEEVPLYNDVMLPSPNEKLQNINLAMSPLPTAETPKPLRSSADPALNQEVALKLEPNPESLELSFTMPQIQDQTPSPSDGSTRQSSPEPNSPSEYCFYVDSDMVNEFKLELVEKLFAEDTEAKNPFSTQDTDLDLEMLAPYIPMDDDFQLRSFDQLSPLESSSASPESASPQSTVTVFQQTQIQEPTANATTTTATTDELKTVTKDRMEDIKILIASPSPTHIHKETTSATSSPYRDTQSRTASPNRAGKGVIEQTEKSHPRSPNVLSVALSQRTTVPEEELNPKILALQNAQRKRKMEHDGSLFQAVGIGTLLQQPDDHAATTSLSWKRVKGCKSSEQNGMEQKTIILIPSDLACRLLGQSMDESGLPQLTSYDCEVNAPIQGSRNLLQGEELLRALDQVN
Sequence of Transcription factor Sp1 (Homo sapiens) (P08047 whole entry, looked up, the tested form may be a part): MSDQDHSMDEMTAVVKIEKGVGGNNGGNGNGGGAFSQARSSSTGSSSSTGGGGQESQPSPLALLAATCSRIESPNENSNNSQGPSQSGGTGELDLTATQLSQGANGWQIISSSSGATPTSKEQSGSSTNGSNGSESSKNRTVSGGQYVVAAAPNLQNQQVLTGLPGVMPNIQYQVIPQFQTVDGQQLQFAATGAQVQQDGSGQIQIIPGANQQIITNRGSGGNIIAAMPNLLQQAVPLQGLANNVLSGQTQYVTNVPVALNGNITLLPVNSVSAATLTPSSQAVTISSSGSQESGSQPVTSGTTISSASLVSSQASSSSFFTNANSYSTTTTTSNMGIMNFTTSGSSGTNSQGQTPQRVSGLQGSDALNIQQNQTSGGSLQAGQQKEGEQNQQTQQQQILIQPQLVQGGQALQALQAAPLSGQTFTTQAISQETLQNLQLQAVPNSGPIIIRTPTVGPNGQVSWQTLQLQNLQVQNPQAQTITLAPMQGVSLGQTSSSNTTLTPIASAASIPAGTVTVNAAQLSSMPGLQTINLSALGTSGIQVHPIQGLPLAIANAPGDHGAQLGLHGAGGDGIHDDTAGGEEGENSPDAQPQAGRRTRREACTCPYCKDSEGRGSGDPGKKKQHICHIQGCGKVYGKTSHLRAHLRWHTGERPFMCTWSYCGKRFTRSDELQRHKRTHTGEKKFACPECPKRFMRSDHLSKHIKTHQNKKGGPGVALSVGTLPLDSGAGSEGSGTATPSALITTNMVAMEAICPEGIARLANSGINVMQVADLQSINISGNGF
Sequence of Paired box protein Pax-6 (Homo sapiens) (P26367 whole entry, looked up): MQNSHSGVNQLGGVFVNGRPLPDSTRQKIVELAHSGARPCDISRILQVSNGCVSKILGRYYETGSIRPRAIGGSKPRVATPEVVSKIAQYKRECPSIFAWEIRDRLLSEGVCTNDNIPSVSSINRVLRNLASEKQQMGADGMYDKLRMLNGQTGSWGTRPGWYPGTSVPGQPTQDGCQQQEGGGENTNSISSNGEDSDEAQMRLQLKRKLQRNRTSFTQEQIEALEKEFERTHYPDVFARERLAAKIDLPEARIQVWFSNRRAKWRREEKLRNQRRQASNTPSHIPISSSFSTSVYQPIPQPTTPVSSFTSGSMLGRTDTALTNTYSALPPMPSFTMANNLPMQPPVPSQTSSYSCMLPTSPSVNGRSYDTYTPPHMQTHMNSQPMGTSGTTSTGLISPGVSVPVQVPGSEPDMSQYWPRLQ
Sequence of Bile acid receptor (Homo sapiens) (Q96RI1 whole entry, looked up): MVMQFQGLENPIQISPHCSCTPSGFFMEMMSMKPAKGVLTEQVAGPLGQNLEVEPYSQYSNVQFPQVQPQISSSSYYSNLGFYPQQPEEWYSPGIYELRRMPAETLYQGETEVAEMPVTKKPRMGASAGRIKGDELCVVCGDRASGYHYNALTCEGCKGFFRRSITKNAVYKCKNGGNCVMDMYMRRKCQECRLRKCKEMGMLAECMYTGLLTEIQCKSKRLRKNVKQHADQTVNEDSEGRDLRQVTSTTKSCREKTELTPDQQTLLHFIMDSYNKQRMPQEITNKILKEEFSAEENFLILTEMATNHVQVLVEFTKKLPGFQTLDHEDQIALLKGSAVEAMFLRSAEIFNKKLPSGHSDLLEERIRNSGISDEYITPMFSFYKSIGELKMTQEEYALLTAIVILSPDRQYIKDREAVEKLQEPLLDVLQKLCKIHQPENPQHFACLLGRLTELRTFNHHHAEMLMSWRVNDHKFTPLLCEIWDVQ
Sequence of Heat shock factor protein 1 (Homo sapiens) (Q00613 whole entry, looked up, the tested form may be a part): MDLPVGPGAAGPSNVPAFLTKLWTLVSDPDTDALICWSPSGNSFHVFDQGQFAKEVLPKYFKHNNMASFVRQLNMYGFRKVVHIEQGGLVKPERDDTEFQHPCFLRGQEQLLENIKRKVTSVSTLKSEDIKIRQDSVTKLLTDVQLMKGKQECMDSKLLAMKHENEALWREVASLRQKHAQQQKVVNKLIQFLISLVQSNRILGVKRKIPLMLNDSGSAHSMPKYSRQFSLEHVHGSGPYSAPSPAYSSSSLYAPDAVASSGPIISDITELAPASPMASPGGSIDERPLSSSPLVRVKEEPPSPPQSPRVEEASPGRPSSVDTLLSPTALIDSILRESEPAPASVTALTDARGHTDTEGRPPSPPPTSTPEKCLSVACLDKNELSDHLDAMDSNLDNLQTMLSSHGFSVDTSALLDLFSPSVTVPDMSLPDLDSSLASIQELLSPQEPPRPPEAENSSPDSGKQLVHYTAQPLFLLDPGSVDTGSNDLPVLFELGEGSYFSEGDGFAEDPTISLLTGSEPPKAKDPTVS
Sequence of Hepatocyte nuclear factor 6 (Homo sapiens) (Q9UBC0 whole entry, looked up): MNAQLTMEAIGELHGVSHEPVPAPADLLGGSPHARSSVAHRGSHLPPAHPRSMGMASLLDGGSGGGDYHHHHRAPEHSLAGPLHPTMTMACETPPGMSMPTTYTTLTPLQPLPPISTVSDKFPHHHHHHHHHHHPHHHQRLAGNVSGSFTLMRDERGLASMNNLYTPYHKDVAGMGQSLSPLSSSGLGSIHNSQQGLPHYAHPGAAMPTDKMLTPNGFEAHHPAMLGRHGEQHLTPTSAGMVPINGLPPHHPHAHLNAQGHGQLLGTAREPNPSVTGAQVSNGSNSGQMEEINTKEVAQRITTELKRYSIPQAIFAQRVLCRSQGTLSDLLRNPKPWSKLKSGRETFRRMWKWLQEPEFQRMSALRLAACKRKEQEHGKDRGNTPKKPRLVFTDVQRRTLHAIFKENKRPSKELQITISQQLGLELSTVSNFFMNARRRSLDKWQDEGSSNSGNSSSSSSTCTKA
Sequence of Signal transducer and activator of transcription 3 (Homo sapiens) (P40763 whole entry, looked up): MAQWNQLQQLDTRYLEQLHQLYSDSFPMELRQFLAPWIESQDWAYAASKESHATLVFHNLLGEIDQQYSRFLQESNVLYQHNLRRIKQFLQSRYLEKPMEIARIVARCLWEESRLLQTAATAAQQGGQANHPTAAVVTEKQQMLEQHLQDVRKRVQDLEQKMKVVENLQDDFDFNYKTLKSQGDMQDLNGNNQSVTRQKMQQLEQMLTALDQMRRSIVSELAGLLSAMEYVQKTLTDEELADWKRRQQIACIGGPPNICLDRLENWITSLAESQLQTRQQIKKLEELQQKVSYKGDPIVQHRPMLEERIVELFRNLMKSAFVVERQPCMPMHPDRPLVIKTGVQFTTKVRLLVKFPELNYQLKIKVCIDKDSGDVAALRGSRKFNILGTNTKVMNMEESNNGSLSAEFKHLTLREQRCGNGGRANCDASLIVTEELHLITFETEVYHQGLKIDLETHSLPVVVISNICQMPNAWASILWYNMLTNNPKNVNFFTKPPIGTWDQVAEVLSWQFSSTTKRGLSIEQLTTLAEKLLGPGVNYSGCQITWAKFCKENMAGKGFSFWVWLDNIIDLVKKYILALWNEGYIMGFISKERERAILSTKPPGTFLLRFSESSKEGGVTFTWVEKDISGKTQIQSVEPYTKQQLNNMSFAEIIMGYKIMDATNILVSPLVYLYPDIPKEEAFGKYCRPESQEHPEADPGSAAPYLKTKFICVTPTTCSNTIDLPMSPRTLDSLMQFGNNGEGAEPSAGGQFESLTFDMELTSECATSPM

Take `Nc1ccc(Cl)cc1N`: the result in assay [1], in assay [2], in [3], in assay [4], in [5] and in [7] was inactive. In addition, the molecule was classed as inactive in assay [8], in [10], in [15], in assay [16], in assay [17] and in [19]. Further, the half-maximal activity concentration (AC50) in [6] is 27.6 µM (active); in assay [9] it was 22.9 µM (active); in assay [11], 27.4 µM (active); in [12], 26.1 µM (active); in assay [13], 27.7 µM (active); in assay [14], 26.8 µM (active). For the same molecule, the half-maximal activity concentration (AC50) in [18] was 9.74 µM (active).
On to `Nc1ccc([N+](=O)[O-])cc1`, for which the outcome in [1], in assay [2], in assay [3], in assay [4], in [5] and in assay [6] was inactive. Further, the molecule was classed as inactive in assay [7], in [8], in assay [9], in [10], in [11] and in [12]. For the same molecule, the molecule was classed as inactive in assay [13], in [14], in assay [15], in assay [16], in [18] and in assay [19].
Take `CN(C)c1ccccc1`: the call in assay [1], in assay [2], in assay [3], in [4], in assay [5] and in assay [6] was inactive. In addition, the call in assay [7], in assay [8], in assay [9], in [11], in [12] and in assay [14] was inactive. Moreover, the outcome in assay [15], in assay [16], in [18] and in [19] was inactive.

The record behind these values is PubChem BioAssay (EPA / NIEHS).
